FGF22 binding-1 = binders of human FGF22 protein, primary screen, FGF22 synaptogenesis inhibitor project, biophysical, thermal shift, single point; Fibroblast growth factor 22 (Homo sapiens), Q9HCT0; recombinant FGF22 thermal shift, SYPRO orange fluorescence; percent of sucrose octasulfate shift, DMSO zero; activity (Tm shift, normalised), % at 9.99 µM; 340,000 tested, 1.5% active;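 active = mean Tm shift, scaled 0 neutral to 100 positive control, at about 1.3% or above, every replicate too, limit read from the data; inconclusive = no clear call, values can overlap the other calls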
Target sequence (Q9HCT0 whole entry, looked up): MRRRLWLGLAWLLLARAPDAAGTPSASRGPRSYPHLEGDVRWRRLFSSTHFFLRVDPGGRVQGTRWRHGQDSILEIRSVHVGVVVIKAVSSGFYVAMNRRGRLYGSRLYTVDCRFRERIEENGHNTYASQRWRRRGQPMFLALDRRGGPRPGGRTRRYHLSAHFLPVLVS
Vif imaging = HIV Vif self-association inhibitors, primary screen, imaging, HEK293T, single point. 340,000 tested, 0.35% active. inhibition, % at 7.49 µM. HEK293T cells, Vif self-association by quenched fluorescence, 24 h; in the data active = inhibition above about 50%, passing the limit was not always enough; inconclusive = no clear call, values can overlap the other calls; inactive = below about 31%
CFTR F508del cor = F508del CFTR correction, initial screen, CFBE line, single point; 350,000 tested, 0.36% active; activity (quench increase), % at 7.58 µM; CFBE cells, YFP halide quenching; stimulated with forskolin plus potentiator P3; % fluorescence drop versus neutral controls;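 active = mean added fluorescence quench of at least 8% versus neutral control, with both replicates also reaching 8%; inconclusive = only one of the mean or replicate conditions met; inactive = mean below 8% and not both replicates reaching 8%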;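 also: cells transiently co-express mutant CFTR-F508del with the halide-sensitive YFP; corrector assay measuring rescue of mutant channel to the surface after 24 h compound exposure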
FGF22 binding-2 = binders of human FGF22 protein, dose response, FGF22 synaptogenesis inhibitor project, biophysical, thermal shift, cherry-pick retest; shares compounds with FGF22 binding-1; recombinant FGF22 thermal shift, SYPRO orange fluorescence; thermal shift activity, °C (ΔTm) at 38 µM; 1,000 tested, 2% active; AID 720646, 2013;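 active = fitted rise in melting shift crosses a set limit at or below the top valid dose tested; inconclusive = flat fit at mid-level activity, or a poor quality fit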
TSA no protein = compound-only thermal shift signal without protein, dose response, artefact control for FGF22 binder project, biochemical, cherry-picked samples, RT-PCR instrument | shares compounds with FGF22 binding-1 | compound-only SYPRO orange thermal shift counter-screen, no protein | AC50, µM (top dose mostly 38 µM) | 1,000 tested, 2% active;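 active = rising signal whose fitted curve reaches the 0.54 level within the top valid dose, showing a melting point, actives reach about 13 µM in these data; inactive = the rest, including activity in the opposite direction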; also: value is where the raw curve crosses a fixed level and not half-maximal
A number is an active result; . = inactive; ? = inconclusive; / = no result shown; ! = repeats disagree. Rows were chosen to be rich in hits. Some 1.7% of all compounds tested hit in one or more screens of this group.

SMILES | FGF22 binding-1 | Vif imaging | CFTR F508del cor | FGF22 binding-2 | TSA no protein
COc1cccc(NC(=O)OCCN2CCN(Cc3ccccc3)CCC2=O)c1 | 1.5 | . | . | . | .
O=C(NCc1ccccc1)N1CCN(c2ccccc2F)CC1 | / | . | / | / | /
CO[C@H]1CN(C)C(=O)c2ccc(NS(C)(=O)=O)cc2OC[C@@H](C)N(C(=O)NC(C)C)C[C@H]1C | . | / | . | / | /
S=C(Nc1ccc(Cl)cc1)Nc1ccc2cn[nH]c2c1 | 1.9 | . | . | . | .
C[C@@H]1CN([C@@H](C)CO)S(=O)(=O)c2ccc(C#Cc3ccc(F)cc3)cc2O[C@@H]1CN(C)C(=O)NC1CCCC1 | . | / | . | / | /
Cc1ccccc1NC(=O)COc1ccccc1C | . | . | . | / | /
C[C@@H]1CN([C@@H](C)CO)C(=O)Cc2cc(NC(=O)Nc3ccc(F)cc3)ccc2O[C@@H]1CN(C)S(=O)(=O)c1ccc(Cl)cc1 | . | / | . | / | /
O=C(COc1ccc2c(c1)oc(=O)c1ccccc12)NC(Cc1ccc(Cl)cc1)C(=O)O (configuration not stated) | 1.6 | . | . | . | .
COCC(=O)N1CC(=O)N2[C@H](CO)[C@H](c3ccc(Br)cc3)[C@H]2C1 | 1.6 | / | . | . | .
CC(C)NC(=O)Nc1ccc2c(c1)C(=O)N([C@@H](C)CO)C[C@@H](C)[C@@H](CN(C)S(=O)(=O)c1ccc(Cl)cc1)OCCCC[C@H](C)O2 | . | / | . | / | /
COc1ccc(S(=O)(=O)Nc2ccc3c(c2)CC(=O)N([C@@H](C)CO)C[C@H](C)[C@H](CN(C)Cc2ccc4c(c2)OCO4)O3)cc1 | . | / | . | / | /
C[C@@H]1CN([C@H](C)CO)C(=O)c2cc(Br)cnc2O[C@@H]1CN(C)Cc1ccc(F)cc1 | 21.2! | . | . | . | .
CCOc1ccc(C2OC(=O)Cc3cc(OC)c(OC)cc32)cc1 (configuration not stated) | 14.4 | . | . | . | .
CN(C)CCCOc1ccc(-c2ccc3nncn3c2)cn1 | . | . | . | / | /
C/C=C/c1ccc2c(c1)O[C@@H](CN(C)C(=O)Nc1cc(F)ccc1F)[C@H](C)CN([C@H](C)CO)S2(=O)=O | . | / | . | / | /
C/C=C/c1ccc2c(c1)O[C@@H](CN(C)Cc1ccncc1)[C@@H](C)CN([C@@H](C)CO)S2(=O)=O | 1.6 | / | . | . | .
C[C@@H]1CN([C@H](C)CO)C(=O)c2cc(NC(=O)Cn3cnnn3)ccc2O[C@@H]1CN(C)CC1CCCCC1 | . | / | . | / | /
CO[C@@H](CN(C)S(=O)(=O)c1cn(C)cn1)[C@H](C)CN(C(=O)Nc1ccc(F)cc1)[C@H](C)CO | . | / | . | / | /
COc1ccc(CN(C)C[C@H]2Oc3ccc(NC(=O)NC(C)C)cc3C(=O)N([C@H](C)CO)C[C@H]2C)cc1 | . | / | . | / | /
C[C@H](CO)N1C[C@H](C)[C@@H](CN(C)C(=O)Nc2cccc3ccccc23)Oc2c(NC(=O)C3CC3)cccc2C1=O | 2.2 | / | . | . | .
O=C(O)c1cccc(NS(=O)(=O)c2ccc(-c3ccc(S(=O)(=O)Nc4cccc(C(=O)O)c4)cc3)cc2)c1 | 21.1 | . | . | . | .
O=S(=O)(c1ccc(Cl)cc1)N(Cc1ccccn1)Cc1ccccn1 | . | . | . | / | /
COc1cc(NC(=O)c2cnc(N)s2)cc(C(=O)Nc2cccc(C(F)(F)F)c2)c1 | 1.7! | . | . | . | .
O=C(O)C[C@H]1C[C@@H]2c3cc(NC(=O)Nc4ccccc4)ccc3O[C@@H]2[C@@H](CO)O1 | . | / | . | / | /
Cc1ccc(CCNc2ncnc(Cl)c2N)cc1 | 1.7 | . | . | . | .
SMILES | FGF22 binding-1 | Vif imaging | CFTR F508del cor | FGF22 binding-2 | TSA no protein
COc1ccccc1NC(=O)Nc1cccc(NC(C)=O)c1 | 3.1 | . | . | . | .
COC(=O)C[C@@H]1CC[C@@H]2[C@@H](COc3ccc(NC(=O)c4ccc(F)c(F)c4)cc3C(=O)N2C)O1 | 2.3 | / | . | . | .
CCN(C[C@H]1N[C@H](CO)[C@@H]1c1ccc(-c2ccccc2)cc1)C(=O)COC | . | / | . | / | /
CCCCCCC1CC(CSC(=N)N)OC1=O (configuration not stated) | / | . | / | / | /
Cc1ccc(S(=O)(=O)NC(Cc2ccccc2)C(=O)O)cc1 (configuration not stated) | . | . | . | / | /
COc1cccc(S(=O)(=O)Nc2ccc3c(c2)[C@H]2C[C@H](CC(=O)O)O[C@@H](CO)[C@H]2O3)c1 | . | / | . | / | /
O=C(NCCc1ccc2c(c1)OCCO2)c1cccc(F)c1 | 1.6 | . | . | . | .
O=C(N/N=C/c1ccc(OCc2ccccc2)cc1)c1ccco1 | . | . | . | / | /
CCOCCCNC(=O)Cc1ccc(F)cc1 | . | / | . | / | /
CC(C)N(Cc1nc(-c2ccccc2)no1)C(=O)C(C)(C)C | / | . | / | / | /
c1ccc(Nc2cccc3ccccc23)cc1 | . | . | . | / | /
O=[N+]([O-])c1cccc(S(=O)(=O)N2CCN(c3ccccn3)CC2)c1 | . | . | . | / | /
O=C(C[C@@H]1C=C[C@H](NC(=O)Nc2cc(F)ccc2F)[C@H](CO)O1)Nc1ccc(-c2ccccc2)cc1 | 1.8 | / | . | . | .
COc1cc(CC(=O)Nc2cc(S(=O)(=O)N3CCOCC3)ccc2N2CCCC2)cc(OC)c1OC | . | . | . | / | /
CCCNC(=O)CN1C(=O)NC(Cc2c[nH]c3ccccc23)C1=O (configuration not stated) | . | . | . | / | /
COC(=O)/C(=C\Nc1ccc(Oc2ccccc2OC(C)C)nc1)NC(=O)c1ccccc1 | . | / | . | / | /
C[C@H]1CN([C@@H](C)CO)C(=O)c2cc(NS(=O)(=O)c3cn(C)cn3)ccc2O[C@H]1CN(C)S(C)(=O)=O | . | / | . | / | /
CO[C@H]1CN(C)C(=O)c2ccc(NC(=O)c3cnccn3)cc2OC[C@H](C)N(CCc2ccccc2)C[C@@H]1C | . | / | . | / | /
CN1C(=O)c2cc(NC(=O)c3cccc(F)c3)ccc2OC[C@@H]2O[C@H](CC(=O)NCC3CCCCC3)CC[C@@H]21 | 2.3! | / | / | . | .
Cc1ccc(S(=O)(=O)N[C@H]2CC[C@H](CC(=O)NC3CCCCC3)O[C@@H]2CO)cc1 | . | / | . | / | /
CCn1c(=O)[nH]c(=O)c2c(N)c(C(=O)c3cc(F)ccc3F)sc21 | 28 | . | . | . | .
Cc1ccc(Cl)cc1NS(=O)(=O)c1ccc2c(c1)NC(=O)C(C)C(=O)N2 (configuration not stated) | 1.9 | ? | . | . | .
NCC[C@H]1CC[C@H](NC(=O)c2ccccc2F)[C@H](CO)O1 | / | / | . | / | /
Cc1cc(C)cc(NS(=O)(=O)c2cc3[nH]c(=O)c(=O)[nH]c3cc2C)c1 | 1.7 | . | . | . | .
C[C@H](CO)N1C[C@H](C)[C@H](CN(C)C(=O)c2ccc(F)cc2)Oc2cc(C3=CCCC3)ccc2S1(=O)=O | / | / | . | / | /
C[C@H](CO)N1C[C@H](C)[C@@H](CN(C)Cc2ccc3c(c2)OCO3)Oc2ccc(NC(=O)Nc3ccc4c(c3)OCO4)cc2C1=O | . | / | . | / | /
